target: AMP-activated protein kinase, AMPK (Homo sapiens) (UniProt P54646+O43741+P54619+Q9UGJ0+Q9Y478+Q13131+Q9UGI9); experiment: AMP-dependent Kinase enzyme assay. An in vitro enzyme assay that detects ADP turnover that is directly proportional to AMPK activity. This uses naive AMPK that is activated during the assay with MK-8722; assay type: functional; parameters: scale not given: direction of the effect not stated beside the values; settings: 30 µM

Compound	Percent Effect
O=C(CCC1CCCN(C(=O)CCc2ccc(F)c(F)c2)C1)NC1CC1 (stereo not given)	5.21%
Cc1ccc(CNCc2nccn2C)c(OC(C)(C)C)c1	-4.8%
CCN1CCC(CC(=O)NCCc2nc(C)cc(C)n2)CC1	1.66%
Nc1ccc(C(=O)N2CCC(Oc3cccc(C(F)(F)F)c3)CC2)cn1	6.7%
CC(O)C(=O)N1CCC(c2[nH]ncc2-c2ccccc2)CC1 (stereo not given)	-11.2%
OC1CCN(C2CCN(c3ccc(Cn4ccnc4)cn3)CC2)CC1	-3.24%
NC(=O)CN(Cc1ncc(-c2ccccc2)o1)C1CCCC1	-1.01%
Cc1ccccc1Cc1nc(CSc2nnc(N)n2C2CC2)no1	7.43%
COc1ccc(-c2cccc3c2OC(CN)C3)cc1F (stereo not given)	0.444%
COc1cccc(-c2nc(CNCCc3cccnc3)cs2)c1	-3.62%
CC(C)N(C)S(=O)(=O)c1ccc2c(c1)CCN(C(=O)c1cscn1)C2	-3.43%
CN(Cc1cnn(C)c1)C(=O)Nc1cccnc1-n1cccn1	0.000815%
CCn1ncnc1C(C)Nc1cc(C2CCNCC2)nc(C)n1 (stereo not given)	-7.46%
CN(C)C[C@@H]1CN(C(=O)c2cc(-c3ccccc3)n[nH]2)C[C@@H]1CO	-6.79%
O=C(CN1CCC(c2nnc(C(F)(F)F)o2)CC1)Nc1cccc(Cl)c1	-5.71%
Cc1ccc(C(C)N(C)C(=O)c2ccc(=O)n(C)c2)s1 (stereo not given)	3.36%
CC(C)(C)CN(CCC#N)C(=O)c1cccc(CN2CCCC2)c1	7.06%
O=C(CCc1nnc(-c2ccsc2)o1)NCC1CCN(C2CC2)C1 (stereo not given)	4.06%
COC1CCN(c2ccc(F)cc2CN(C)C(C)C(N)=O)CC1 (stereo not given)	8.56%
Cc1nnsc1CN1CC[C@@](O)(C2CCC2)[C@H](C)C1	-5.82%

Compound	Percent Effect
Cc1cc(CNCC2(O)CCOCC2)ccc1Br	-7.22%
Cc1ccsc1C(=O)NCc1ccnc(C2CCCOC2)n1 (stereo not given)	11.8%
Cc1ccc(C(=O)NC2CCN(C)CC2)cc1N(C)S(C)(=O)=O	-1.82%
COc1ccc(-c2cc(C3CCCCCN3S(C)(=O)=O)on2)cc1 (stereo not given)	7.05%
CS(=O)(=O)CCCN1CCSCC1c1ccc(Cl)cc1 (stereo not given)	-4.65%
O=C1OCCCN1Cc1nc(-c2ccc(N3CCCCC3)cc2)no1	-1.59%
CN1CCCCC1Cc1nc2c(cc1C(N)=O)CCC2 (stereo not given)	-4.26%
CN1CCN(c2cccc(NC(=O)NCc3csc(N(C)C)n3)c2)C1=O	-16.7%
CCN(CC1=CCN(C)CC1)C(=O)CCOC	-8.72%
Cc1ncsc1COC(=O)c1cccc2c1OCCO2	7.13%
CS(=O)(=O)c1ccc(CN2C[C@H]3CC[C@@H]2CN(c2ncccn2)C3)cc1	9.64%
O=C(COCc1ccccc1)NCc1ccc(O)c(F)c1	8.21%
CNc1ncc(C(=O)N2CCCC(CO)(CCCOC)C2)cn1 (stereo not given)	5.91%
Cn1cc(S(=O)(=O)N(Cc2ccc(F)cc2F)C2CC2)cc1C(N)=O	3.23%
CC(C)(C)c1nc(CN2CCCC2c2nnc3ccccn23)no1 (stereo not given)	6.67%
Cc1ccncc1CN1CCOCC1c1[nH]ncc1C (stereo not given)	17%
CNc1ccc(C2CN(c3cc(C)nc(N)n3)CCO2)nc1 (stereo not given)	17.3%
Cn1ccnc1CN1CCN(Cc2cc(-c3ccccc3)no2)CC1	-2.31%
O=C1NCCN(Cc2cccnc2)C1CC(=O)N1CCc2n[nH]cc2C1 (stereo not given)	-26.7%
Cc1nc(S(=O)(=O)N2CCCCc3ccccc32)cn1C	0.965%

From ChEMBL document CHEMBL3988442, “University of Dundee, Small-Polar-MMV Screening Library” (2021)
